A selection: hits, their analogues and other compounds. The true share with any hit is near 6.7%.
Pf Dd2 growth: blocks growth of Plasmodium falciparum Dd2 parasites | P. falciparum Dd2 growth, SYBR Green, 72 h; stronger effect = lower value | activity change, % at 10 µM | 94,000 tested, 2.3% active | AID 1159554; in the data active = activity change below about -80%; inconclusive = no clear call, values can overlap the other calls
C diff growth: blocks growth of Clostridium difficile; Clostridium difficile clinical isolate growth, OD600, 24 h; stronger effect = lower value; growth activity, negative = inhibition, % at 16 µg/mL (by protocol); 86,000 tested, 0.25% active; AID 1259249;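 active = mean growth activity at or below -80% and every replicate also at or below -80%; inconclusive = mean at or below -80% but some replicate above -80%; inactive = mean growth activity above -80%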
T cruzi growth-1: T. cruzi proliferation inhibition | T. cruzi beta-gal in NIH3T3, GalScreen luminescence, 90 h | inhibition, % at 8.34 µM | 77,000 tested, 5.9% active;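 active = mean inhibition above about 93%, with at least 55% of replicates each passing it, limit read from the data, passing the limit was not always enough; inconclusive = only one of those two conditions holds; inactive = neither condition holds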
T cruzi growth-2: Trypanosoma cruzi proliferation inhibition. shares compounds with T cruzi growth-1. T. cruzi beta-gal in NIH3T3, GalScreen luminescence, 90 h. inhibition, % at 8.35 µM. 5,600 tested, 72% active;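 active = mean replicate inhibition above about 95% and at least 55% of replicates individually reaching it, limit read from the data; inconclusive = only one of the two criteria is met; inactive = neither criterion is met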
T cruzi growth-3: inhibitors of T. cruzi proliferation; shares compounds with T cruzi growth-1; T. cruzi beta-gal in NIH3T3, GalScreen luminescence, 90 h; inhibition, % at 2.09 µM; 5,600 tested, 21% active; AID 651740;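 active = mean inhibition above about 95%, with at least 55% of replicates also reaching it, limit read from the data; inconclusive = meets just one of the two conditions; inactive = meets neither condition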
3T3 cytotox: NIH/3T3 (mouse) viability loss. shares compounds with T cruzi growth-1. NIH/3T3 viability, CellTiter-Glo ATP luminescence, 90 h. cytotoxicity (signal decrease), % at 8.35 µM. 5,600 tested, 14% active;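 active = mean signal decrease across replicates above about 35% based on untreated-well scatter, with enough replicates individually passing, limit read from the data; inconclusive = no rule stated though some were filed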
3T3 cytotox 2: kills mouse NIH/3T3 fibroblasts; AID 651744; shares compounds with T cruzi growth-1; 5,600 tested, 56% active; NIH/3T3 viability, CellTiter-Glo ATP luminescence, 90 h; inhibition, % at 24.9 µM;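 active = mean loss of cell viability signal at or above a set limit, and enough replicates individually reaching it; inconclusive = meets only the mean limit or only the replicate share; inactive = meets neither condition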
Hits are given with their value; – = inactive; ? = inconclusive; · = not tested or not shown.

SMILES | Pf Dd2 growth | C diff growth | T cruzi growth-1 | T cruzi growth-2 | T cruzi growth-3 | 3T3 cytotox | 3T3 cytotox 2
O=C(C[C@@H]1C=C[C@H](NC(=O)Nc2ccc(F)cc2)[C@@H](CO)O1)NCc1cccc(F)c1 | · | – | · | · | · | · | ·
C[C@H]1CN([C@@H](C)CO)S(=O)(=O)c2ccc(/C=C/c3ccccc3)cc2O[C@H]1CN(C)C | – | – | – | · | · | · | ·
O=C(Nc1ccccc1F)N1CCCCN2[C@H](CO)[C@@H](c3ccc(C#Cc4ccccc4)cc3)[C@@H]2C1 | – | – | – | · | · | · | ·
CCCC(=O)N1CC2(CN[C@@H](CO)c3c2c2ccc(OC)cc2n3C)C1 | – | – | · | · | · | · | ·
COc1ccc(CN(C)C[C@H]2OCCCC[C@@H](C)Oc3ccc(NS(=O)(=O)c4ccc(Cl)cc4)cc3C(=O)N([C@H](C)CO)C[C@@H]2C)cc1 | – | – | – | · | · | · | ·
C[C@@H]1CN([C@@H](C)CO)C(=O)Cc2cc(NS(C)(=O)=O)ccc2O[C@H]1CN(C)C(=O)Nc1ccc2c(c1)OCO2 | – | – | – | · | · | · | ·
COCC(=O)N1CC(=O)N2[C@@H](CO)[C@H](c3ccc(C#CC4CCCC4)cc3)[C@@H]2C1 | – | – | · | · | · | · | ·
OC[C@@H]1[C@H](c2ccc(/C=C/c3ccccc3)cc2)[C@@H]2CN(Cc3cccnc3)CCCCN12 | – | – | 105 | 111 | – | 41 | 103
Cc1ccc(S(=O)(=O)Nc2ccc3c(c2)C(=O)N([C@H](C)CO)C[C@H](C)[C@H](CN(C)Cc2ccc4c(c2)OCO4)OCCCC[C@H](C)O3)cc1 | – | – | – | · | · | · | ·
CC(C)NC(=O)N(C)C[C@@H]1OCCCC[C@H](C)Oc2ccc(NS(=O)(=O)c3ccc(Cl)cc3)cc2C(=O)N([C@@H](C)CO)C[C@@H]1C | · | – | – | · | · | · | ·
C[C@H](CO)N1C[C@H](C)[C@@H](CN(C)C(=O)C2CCCCC2)OCCCC[C@H](C)Oc2ccc(NS(C)(=O)=O)cc2C1=O | – | – | – | · | · | · | ·
CCCNC(=O)Nc1ccc2c(c1)C(=O)N(C)C[C@H](OC)[C@@H](C)CN(C(C)=O)[C@H](C)CO2 | – | · | – | · | · | · | ·
CCc1csc(N2[C@H](CO)[C@@H](c3ccc(-c4ccc(F)cc4)cc3)[C@@H]2C#N)n1 | – | – | 103.1 | 102.2 | – | – | 102.8
Cc1ccc(S(=O)(=O)Nc2ccc3c(c2)C(=O)N([C@@H](C)CO)C[C@@H](C)[C@@H](CN(C)C(=O)Nc2ccc(C(F)(F)F)cc2)OCCCC[C@@H](C)O3)cc1 | – | – | 98 | 104 | 112 | – | –
C[C@@H]1CN([C@H](C)CO)C(=O)Cc2cc(NC(=O)C3CC3)ccc2O[C@H]1CN(C)Cc1ccc(-c2ccccc2)cc1 | – | – | – | · | · | · | ·
C[C@@H]1CN([C@H](C)CO)C(=O)c2cc(NC(=O)Nc3ccc(C(F)(F)F)cc3)ccc2O[C@@H](C)CCCCO[C@@H]1CN(C)C(=O)NC1CCCCC1 | – | – | – | · | · | · | ·
C[C@@H]1CN([C@H](C)CO)C(=O)c2cc(NC(=O)CCN3CCOCC3)ccc2O[C@H]1CN(C)S(C)(=O)=O | – | – | – | · | · | · | ·
C[C@@H]1CN([C@@H](C)CO)C(=O)Cc2cc(NC(=O)Nc3ccc(C(F)(F)F)cc3)ccc2O[C@@H]1CN(C)S(=O)(=O)c1ccc(F)cc1 | – | · | – | · | · | · | ·
COCC(=O)N1C[C@H](C)[C@@H](OC)CN(C)C(=O)c2cc(NC(=O)c3ccc(OC)cc3)ccc2OC[C@@H]1C | – | · | – | · | · | · | ·
Cc1ccc(S(=O)(=O)N(C)C[C@@H]2OCCCC[C@@H](C)Oc3ccc(NS(=O)(=O)c4ccccc4)cc3C(=O)N([C@@H](C)CO)C[C@H]2C)cc1 | – | – | – | · | · | · | ·
CCN1[C@@H]2c3ccc(C4=CCCCC4)c(=O)n3C[C@@H]2[C@@H](CO)[C@@H]1C(=O)NC1Cc2ccccc2C1 | – | – | 105.2 | 105.8 | – | – | 41.3
COc1ccc(S(=O)(=O)N[C@@H]2CC[C@H](CC(=O)NCCc3ccccc3)O[C@H]2CO)cc1 | – | – | · | · | · | · | ·
C[C@@H]1CN([C@@H](C)CO)C(=O)c2cc(NC(=O)Nc3ccc(C(F)(F)F)cc3)ccc2O[C@@H](C)CCCCO[C@@H]1CN(C)C(=O)Nc1ccc2c(c1)OCO2 | – | – | · | · | · | · | ·
C[C@H]1CN([C@@H](C)CO)S(=O)(=O)c2ccc(C#CCN(C)C)cc2O[C@@H]1CN(C)C(=O)C1CCCCC1 | – | – | · | · | · | · | ·
C[C@@H]1CN([C@H](C)CO)C(=O)c2cc(NS(C)(=O)=O)ccc2O[C@@H](C)CCCCO[C@H]1CN(C)Cc1ccc(Cl)c(Cl)c1 | – | – | – | · | · | · | ·
SMILES | Pf Dd2 growth | C diff growth | T cruzi growth-1 | T cruzi growth-2 | T cruzi growth-3 | 3T3 cytotox | 3T3 cytotox 2
Cc1ccc(S(=O)(=O)Nc2ccc3c(c2)C(=O)N([C@@H](C)CO)C[C@H](C)[C@@H](CN(C)Cc2ccc(Cl)c(Cl)c2)O3)cc1 | – | – | – | · | · | · | ·
COc1ccc2c3c(n(C)c2c1)[C@H](CO)N(Cc1ccc2c(c1)OCO2)CC31CN(C)C1 | – | · | · | · | · | · | ·
C/C=C/c1ccc2c(c1)O[C@H](CN(C)S(C)(=O)=O)[C@@H](C)CN([C@H](C)CO)S2(=O)=O | – | – | – | · | · | · | ·
O=C(Nc1ccccc1F)N1CC(=O)N2[C@H](C1)[C@@H](c1ccc(C#CC3CCCC3)cc1)[C@@H]2CO | – | – | · | · | · | · | ·
CN(C)c1ccc2c(c1)[C@H]1C[C@@H](CC(=O)NCc3ccc(Oc4ccccc4)cc3)O[C@@H](CO)[C@H]1O2 | – | – | 108.4 | – | – | – | –
C[C@@H]1CCCCO[C@H](CN(C)CC2CCCCC2)[C@H](C)CN([C@@H](C)CO)C(=O)c2cc(NC(=O)Nc3ccc(C(F)(F)F)cc3)ccc2O1 | -87 | -103 | ? | 97 | 110 | 121 | 104
C[C@H]1CN([C@@H](C)CO)C(=O)c2ccccc2-c2ccccc2CO[C@H]1CN(C)S(=O)(=O)c1ccsc1 | – | – | – | · | · | · | ·
CCc1csc(N2[C@H](C#N)[C@H](c3ccc(C4=CCCC4)cc3)[C@H]2CO)n1 | – | – | 102.5 | 103.3 | – | – | –
C[C@@H]1CN([C@@H](C)CO)S(=O)(=O)c2ccc(-c3cncnc3)cc2O[C@@H]1CN(C)Cc1ccc(Oc2ccccc2)cc1 | – | · | · | · | · | · | ·
CCC(=O)N1CCCCN2[C@H](CO)[C@H](c3ccc(-c4cccnc4)cc3)[C@H]2C1 | – | – | 114 | – | – | – | –
C[C@H](CO)N1C[C@H](C)[C@H](CN(C)Cc2ccc(C(=O)Nc3ccccc3N)cc2)Oc2ccc(NS(=O)(=O)c3cn(C)cn3)cc2C1=O | – | · | – | · | · | · | ·
COc1ccc2c3c(n(C)c2c1)[C@H](CO)N(C(=O)Nc1ccccc1F)CC31CN(C(C)=O)C1 | – | – | · | · | · | · | ·
CC(C)CC#Cc1ccc([C@@H]2[C@@H](CO)N3CCCCN(S(=O)(=O)c4ccc(F)cc4)C[C@@H]23)cc1 | – | – | 105 | 108 | – | – | 89
CO[C@H](CN(C)C(=O)Nc1ccc(C(F)(F)F)cc1)[C@H](C)CN(Cc1ccccc1Cl)[C@H](C)CO | – | · | 105.1 | 110.3 | – | 46.1 | 104.5
